Assay outcomes deposited in PubChem BioAssay by The Scripps Research Institute Molecular Screening Center.
GPR151 ag = human GPR151 activation; AID 1508602; Q8TDV0; PathHunter beta-arrestin GPR151 cells, luminescence; activation, % at 11.2 µM; 650,000 tested, 1% active; in the data active = activation above about 4.9%;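 note: 0% = median of compound wells and 100% = cells with positive control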
MITF primary = blocks human microphthalmia-associated transcription factor. O75030. 650,000 tested, 0.91% active. AID 1259374. AlphaScreen MITF homodimerization, bead proximity signal. inhibition, % at 2.6 µM; in the data active = inhibition above about 50%;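 note: 0% = vehicle wells with protein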
FBW7 act = activators of human E3 ligase FBW7; 650,000 tested, 0.13% active; normalized activity (activation), % at 26.1 µM; AlphaScreen FBW7–phospho-cyclin E peptide binding, activator screen; Q969H0; in the data active = normalized activity above about 1.9%;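 note: purified mutant Fbw7 with reduced substrate affinity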
TEAD-YAP inh = TEAD-YAP interaction inhibition; HEK-TIYL cells, TEAD-Gal4/YAP UAS-luciferase luminescence; inhibition, % at 9.12 µM; 640,000 tested, 1.4% active; AID 1259422; in the data active = inhibition above about 32%;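 note: 0% = median of test compound wells and 100% = reference inhibitor wells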
GPR151 confirm = human GPR151 activation, confirmation screen. shares compounds with GPR151 ag. GPR151 PathHunter beta-arrestin cells, luminescence, 90 min; % of EA-reagent control over plate median. activation, % at 11.2 µM. 6,700 tested, under 10 active;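 active = mean percent activation across replicates above the confirmation screen cutoff of 4.91%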
GPR119 counter = activates human GPR119 in a GPR151 counter-screen; shares compounds with GPR151 ag; GPR119 PathHunter beta-arrestin cells, luminescence, 90 min; 0 = compound-well median, 100 = enzyme-acceptor control; activation, % at 11.2 µM; 6,700 tested, 0.3% active;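 active = mean percent activation in the counterscreen above 29.09%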;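 note: counterscreen on off-target GPR119 to flag nonselective hits from the GPR151 activator screen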
Target sequence (Q8TDV5 whole entry, looked up): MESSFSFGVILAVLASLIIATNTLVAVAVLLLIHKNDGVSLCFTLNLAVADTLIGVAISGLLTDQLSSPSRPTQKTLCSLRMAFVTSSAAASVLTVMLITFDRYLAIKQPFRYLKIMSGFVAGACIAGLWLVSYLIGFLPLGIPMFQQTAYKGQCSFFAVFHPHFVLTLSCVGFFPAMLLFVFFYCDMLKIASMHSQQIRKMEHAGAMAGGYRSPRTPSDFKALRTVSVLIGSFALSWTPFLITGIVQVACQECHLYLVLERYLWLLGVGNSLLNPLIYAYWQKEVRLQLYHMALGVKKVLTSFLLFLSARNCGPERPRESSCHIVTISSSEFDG
* marks the source's active call; other numbers are inactive results; ! = not confirmed by another sample. Sampled rows, rich in hits. Any-hit rate of the full collection: about 3.4%.

N#Cc1ccc(OCCOCCn2cncn2)cc1 was read as GPR151 ag 0, MITF primary 18, FBW7 act 0 and TEAD-YAP inh 0.
O=C(CC1(O)C(=O)Nc2ccc(Br)cc21)c1ccccc1O (stereo not given) was read as GPR151 ag 1, MITF primary -6, FBW7 act 0 and TEAD-YAP inh 6.
`COCCN(Cc1cccc(Cl)c1)C(=O)c1nc2ccc(-c3cn[nH]c3)cc2s1` gave GPR151 ag 6.2*, MITF primary 2, FBW7 act 0, TEAD-YAP inh -31, GPR151 confirm 0 and GPR119 counter -7.
For Cc1ccc(NC(=O)COc2cccc3c2CCN(Cc2cccnc2)C3=O)c(C)c1 the results were GPR151 ag 5.4*, MITF primary 6, FBW7 act 0, TEAD-YAP inh -2, GPR151 confirm 2 and GPR119 counter 4.
`O=c1cc(N2CCOCC2)oc2c(-c3ccccc3)cccc12` gave GPR151 ag 5.4*!, MITF primary 5, FBW7 act 0, TEAD-YAP inh -7, GPR151 confirm 0 and GPR119 counter -6.
Screening COc1cccc(/C=C/c2nc3ccccc3c(=O)n2-c2cc(C)cc(C)c2)c1OC returned GPR151 ag 0, MITF primary -15, FBW7 act 0 and TEAD-YAP inh -2.
For COc1ccc(N(CC(=O)NCCC(C)C)C(=O)c2snc(C(N)=O)c2N)c(OC)c1 the results were GPR151 ag 0, MITF primary -2, FBW7 act 1 and TEAD-YAP inh -9.
Screening CCOc1ccc(/C=N/NC(=O)c2ccccn2)cc1OC returned GPR151 ag 6.8*, MITF primary 14, FBW7 act 0, TEAD-YAP inh -43, GPR151 confirm 0 and GPR119 counter -3.
CCC(=O)N1CCc2nc3ccccn3c(=O)c2C1 was read as GPR151 ag -1, MITF primary -5, FBW7 act 0 and TEAD-YAP inh -5.
For Cc1cccn2c(=O)c3cc(C(=O)NCCc4ccccc4)c(=N)n(C4CCCC4)c3nc12 the results were GPR151 ag 0, MITF primary 10, FBW7 act 0 and TEAD-YAP inh 2.
For Cc1ccccc1C(=O)NCCn1cc(SCC(N)=O)c2ccccc21 the results were GPR151 ag 0, MITF primary 2, FBW7 act 0 and TEAD-YAP inh 2.
Screening CC(C)n1cnc2c(NCc3ccccc3)nc(-c3ccc(C(=O)NC4CC4)cc3)nc21 returned GPR151 ag 0, MITF primary -9, FBW7 act 0 and TEAD-YAP inh -17.
Screening CS(=O)(=O)N(CC(=O)Nc1cccc(F)c1)c1ccccc1Cl returned GPR151 ag 5.0*, MITF primary 0, FBW7 act 0, TEAD-YAP inh -6, GPR151 confirm 0 and GPR119 counter 2.
C#C[C@]1(O)CC[C@H]2[C@@H]3CCC4=CC(=O)CC[C@@H]4[C@H]3CC[C@@]21C was read as GPR151 ag 0, MITF primary 26 and FBW7 act 0.
Cc1cccc(C)c1NC(=O)C(=O)NCCc1ccccc1 was read as GPR151 ag 0, MITF primary -7, FBW7 act 0 and TEAD-YAP inh -1.
CCc1cc(-c2nc(N)ncc2-c2cscn2)c(O)cc1OC was read as GPR151 ag 1, MITF primary 3, FBW7 act 0 and TEAD-YAP inh 3.
For Cc1c(S(=O)(=O)N2CCN(c3ccccc3)CC2)c(=O)n(C)c(=O)n1C the results were GPR151 ag 8.2*, MITF primary 8, FBW7 act 0, TEAD-YAP inh 8, GPR151 confirm 1 and GPR119 counter 5.
CCc1nc(-n2nc(C)cc2N)c2c3c(sc2n1)CCCC3 was read as GPR151 ag 6.5*, MITF primary -3, FBW7 act 0, TEAD-YAP inh -2, GPR151 confirm 1 and GPR119 counter -8.
Screening CCOC(=O)C1CCCN(c2c(NCCCN3CCN(C)CC3)c(=O)c2=O)C1 (stereo not given) returned GPR151 ag 0, MITF primary -3, FBW7 act 0 and TEAD-YAP inh 5.
For CCOc1ccc(-n2c(C)c(C(C)=O)c3cc(OC(C)=O)ccc32)cc1 the results were GPR151 ag 5.3*, MITF primary -12, FBW7 act 0, TEAD-YAP inh -1, GPR151 confirm -1 and GPR119 counter -8.
CCCN1CCC2(CC1)NC(=O)N(CC(=O)NCCc1ccccc1)C2=O was read as GPR151 ag -2, MITF primary 10, FBW7 act 0 and TEAD-YAP inh 4.
For CCOC(=O)N1CCN(c2c(NCCN3CCCC3)c(=O)c2=O)CC1 the results were GPR151 ag 5.5*, MITF primary 1, FBW7 act 0, TEAD-YAP inh -6, GPR151 confirm 1 and GPR119 counter 10.
`O=C(CCCCCNC(=O)c1ccccc1)N/N=C/c1ccccc1O` gave GPR151 ag 9.6*, MITF primary 13, FBW7 act 0, TEAD-YAP inh 10, GPR151 confirm 1 and GPR119 counter 11.
For Cc1ccc(CN2CCN(c3ccccn3)CC2)cc1 the results were GPR151 ag 0, MITF primary 44, FBW7 act 1 and TEAD-YAP inh 6.
